# High-throughput results deposited in PubChem by Broad Institute.
# aSyn UTR act = Activators working through SNCA 5'UTR binding (MLPCN); alpha-synuclein 5'UTR reporter, activators screen; activity score, % (tested at 7.5 µM), hits read low; 300,000 compounds, 7.1% hits; AID 1814; in the data active = activity score below about -60%
# * marks the source's active call; other numbers are inactive results. Only a sample is shown.
SMILES,aSyn UTR act
NC(=O)CC1C(=O)N(c2ccccc2)C(=S)N1NC(=O)c1ccccc1 (configuration not stated),-73*
COc1ccc(NC(=O)c2cc([N+](=O)[O-])ccc2O)cc1,85
CCOc1ccc(-c2nnc(N(CC)C(=O)C3CCC3)s2)cc1,-102*
CCCCc1ccc(NC(=O)CC(C)(C)C)cc1,-159*
Cc1c(/C=C/C(=O)c2ccccc2O)cnn1C,-227*
COc1ccc(-c2csc(NC(=O)c3ccco3)n2)cc1,-241*
Cc1sc(NC(=O)c2ccc(=O)n(C)n2)nc1-c1ccccc1,-95*
O=C(Cc1ccc(O)cc1)NC1CCCCCC1,-119*
CC(=O)Nc1ccc(/C=C/c2nc(-c3ccccc3O)n[nH]2)cc1,-202*
COc1cccc(-c2cc(C(=O)NCc3cccs3)no2)c1,-156*
CC(C)OC(=O)CC12CN(C)CC(CC(=O)OC(C)C)(CN(C)C1)C2=O,-98*
O=C(NC(=S)Nc1ccc(Cl)cn1)c1cccs1,-92*
O=[N+]([O-])c1cccn2cc(-c3ccc(Br)cc3)nc12,-315*
CC(C)n1cnc2cc(NCc3nc4ccccc4n3C)ccc21,-115*
O=C(/C=C/Sc1ccc(C(F)(F)F)cn1)c1ccccc1,-72*
COc1ccc(-n2ncc3c(NCc4ccco4)ncnc32)cc1,-162*
C=CCNC(=O)C1CCN(c2nc(C)cc(-c3ccccc3)n2)CC1,-97*
O=C(CCCCl)Oc1ccc2cc(-c3ccc4ccccc4n3)c(=O)oc2c1,-125*
CNC(=O)c1ccc(NC(=O)Nc2ccccc2)cc1,-71*
CC(=O)Nc1ccc(/C=C2\CCc3ccccc3C2=O)cc1,-118*
Fc1ccccc1Cn1nnc(-c2ccc3c(c2)OCO3)n1,-77*
N=c1c2c(n(Cc3cccc(Cl)c3)c3c1CCC3)CCCC2,55
CCC(=O)c1ccc(OCc2ccc(C#N)cc2)cc1,-112*
C/C(=N\Nc1ncc(Cl)cc1Cl)c1ccccn1,101
CC(/C=C/c1ccccc1F)=N\NC(=O)c1ccccc1,-144*
SMILES,aSyn UTR act
CCC(=O)NCCc1nc2cc(NC(=O)COc3ccccc3)ccc2n1C,-113*
Cc1cccc(C)c1OCC(=O)N/N=C/c1ccc2c(c1)OCO2,-85*
O=[N+]([O-])c1cc(C(F)(F)F)ccc1Sc1ccc2ccccc2n1,-75*
Cc1ccc2[nH]c(=O)c(-c3nc4cc(C)ccn4c3NCc3ccco3)cc2c1,-78*
COc1ccc(NC(=S)Nc2ccccn2)cc1,-168*
O=C(/C=C/c1ccc(Cl)cc1)N1CCOCC1,-76*
COc1ccc(/C=C/C(=O)c2ccc([N+](=O)[O-])o2)cc1,-62*
COc1ccc(NC(=O)C2CCCN(c3ncccn3)C2)cc1 (configuration not stated),-75*
COc1ccc2sc3ccccc3c(=O)c2c1,-170*
C=CCn1cc(/C=N/Nc2nc3ccccc3[nH]2)c2ccccc21,-195*
O=C(CNCc1ccc(Cl)cc1)Nc1ccc2c(c1)OCCO2,-99*
c1ccc(-c2csc(-n3cccn3)n2)cc1,-130*
COc1ccc(/C=C(\C#N)c2nc3ccc(C)cc3[nH]2)cc1Oc1ccc(C(F)(F)F)cc1[N+](=O)[O-],-85*
CCNC(=S)N/N=C/c1sc(N2CCCCC2)nc1-c1cccs1,-102*
Cc1ccc2c(c1)sc1nc(=O)n(-c3cccc(Cl)c3)c(=O)n12,-209*
O=C(c1ccccc1)N1C(=O)C(c2ccccc2)Oc2ccccc21 (configuration not stated),82
O=C(Nc1ccccc1)c1ccc(C(=O)Nc2ccccc2)nc1,-182*
COc1ccc(-n2c(C)nn(CCOc3ccccc3)c2=O)cc1,-90*
C=CCNC(=O)c1cc(-c2ccc(Br)cc2)on1,-101*
O=S(=O)(c1ccc(Cl)cc1)N1CCC(c2nc3ccccc3[nH]2)CC1,76
O=C(COc1ccc(Oc2ccccc2)cc1)NCc1cn2ccccc2n1,62
COc1ccc(NC(=O)CCSc2ccc(F)cc2)cc1,-93*
COc1cccc(-c2nnn(CC(C)=O)n2)c1,-122*
COc1ccc(-c2csc(NC(=O)C3=NN(c4ccccc4)C(=O)CC3)n2)cc1,-86*
COC(=O)c1cccc(NC(=S)Nc2cccc(Cl)c2Cl)c1,-69*
SMILES,aSyn UTR act
CCOC(=O)c1cnc(Nc2nc3ccccc3o2)nc1CSc1ncccn1,-100*
O=C(Nc1nnc(-c2ccc3c(c2)OCCO3)o1)C1CCCCC1,-88*
Cc1ccnc(N2CCN(C(=O)CSc3nc4ccccc4nc3N3CCC(C)CC3)CC2)c1,-80*
Cc1cccc(/C=C(\C(=O)C(=O)O)c2ccc3ccccc3n2)c1,-118*
COCCN(Cc1nc(-c2ccc(-c3ccccc3)cc2)oc1C)C(C)C,-215*
Oc1ccccc1C1CC(c2cccs2)=NC(c2cccc(Br)c2)N1 (configuration not stated),-87*
CN(C)CCOc1nc(-c2ccccc2)nc2c1oc1ccccc12,-88*
CCN(CC)S(=O)(=O)c1ccc2nc(NC(=O)c3ccco3)sc2c1,-63*
CCN(CC)C(=O)C(=O)Nc1ccc(F)c(Cl)c1,-131*
O=C(CN1C(=O)c2ccccc2S1(=O)=O)c1ccc2c(c1)OCCCO2,114
Cc1ccc(C(=O)Nc2cc3c(cc2Cl)OCCCO3)cc1,-145*
Cc1ccc(C(=O)O/N=C(\N)c2ccccn2)cc1,65
Nc1nnnn1/N=C/c1ccc(N2CCCCC2)c([N+](=O)[O-])c1,-64*
CCN1C(=O)c2cccc3c(NC(=O)c4ccc5c(c4)OCCO5)ccc1c23,-79*
O/C(=C\c1ccc2ccccc2n1)c1ccncc1,-69*
Cc1ccn2c(NCc3ccccc3)c(-c3cccs3)nc2c1,-100*
COc1cccc(NC(=O)C(=O)NCCC2CCCCN2S(=O)(=O)c2cccs2)c1 (configuration not stated),-148*
CCOc1ccc(N)c(SSc2cc(OCC)ccc2N)c1,-121*
Cc1ccc(-c2cn3cccc(C)c3n2)cc1,-75*
O=C(/C=C/c1ccccc1[N+](=O)[O-])c1ccccc1Br,-79*
O=c1cc(COc2ccc(Cl)c(Cl)c2)nc2sccn12,-83*
COc1cccc2cc(-c3nc4ccccc4[nH]3)c(=O)oc12,-157*
NCCNC(=O)c1c(NC(=O)c2ccccc2)sc2c1CCCC2,-125*
COc1ccc(N=Cc2c(O)c3ccccc3n2C(C)=O)cc1,-132*
O=C(Nc1ccc(NC(=O)c2ccco2)c(Cl)c1)c1ccccc1,-99*
SMILES,aSyn UTR act
Cc1cc(C)c2cc(CN(CC3CCCO3)S(=O)(=O)c3ccc4c(c3)OCCO4)c(=O)[nH]c2c1 (configuration not stated),-94*
COc1ccc(-c2ccc3ccccc3n2)cc1OC,-171*
Brc1ccc(/C=N/Nc2ccc3ccccc3n2)cc1,-187*
Clc1cccc(Nc2ncnc3c2cnn3-c2ccccc2)c1,-86*
Cc1ccc(/C(N)=N/OC(=O)N2CCOCC2)cc1,-62*
O=C(NCc1ccco1)/C(=C/c1ccc(C(F)(F)F)cc1)c1nc2ccccc2[nH]1,-94*
Cc1ccnc(NC(=O)c2cc3ccccc3oc2=O)c1,-202*
CCC(=O)Nc1c(C(=O)Nc2ccc3c(c2)OCCO3)oc2ccccc12,-143*
Cc1ccc(OCC(=O)O/N=C(\N)c2ccncc2)c(C)c1,-182*
CNC(=O)/C(C#N)=C/c1ccc(-c2ccc(OC)cc2[N+](=O)[O-])o1,-76*
